# Laboratory results: ChEMBL document CHEMBL1961873, “Compounds: GSK PKIS; Assays: Nanosyn kinase panel” (2012)
# Legend:
# [1] = target: T1, Ephrin type-B receptor 2 (Homo sapiens) (UniProt P29323); conditions: at 1 µM
# T1 sequence (whole entry): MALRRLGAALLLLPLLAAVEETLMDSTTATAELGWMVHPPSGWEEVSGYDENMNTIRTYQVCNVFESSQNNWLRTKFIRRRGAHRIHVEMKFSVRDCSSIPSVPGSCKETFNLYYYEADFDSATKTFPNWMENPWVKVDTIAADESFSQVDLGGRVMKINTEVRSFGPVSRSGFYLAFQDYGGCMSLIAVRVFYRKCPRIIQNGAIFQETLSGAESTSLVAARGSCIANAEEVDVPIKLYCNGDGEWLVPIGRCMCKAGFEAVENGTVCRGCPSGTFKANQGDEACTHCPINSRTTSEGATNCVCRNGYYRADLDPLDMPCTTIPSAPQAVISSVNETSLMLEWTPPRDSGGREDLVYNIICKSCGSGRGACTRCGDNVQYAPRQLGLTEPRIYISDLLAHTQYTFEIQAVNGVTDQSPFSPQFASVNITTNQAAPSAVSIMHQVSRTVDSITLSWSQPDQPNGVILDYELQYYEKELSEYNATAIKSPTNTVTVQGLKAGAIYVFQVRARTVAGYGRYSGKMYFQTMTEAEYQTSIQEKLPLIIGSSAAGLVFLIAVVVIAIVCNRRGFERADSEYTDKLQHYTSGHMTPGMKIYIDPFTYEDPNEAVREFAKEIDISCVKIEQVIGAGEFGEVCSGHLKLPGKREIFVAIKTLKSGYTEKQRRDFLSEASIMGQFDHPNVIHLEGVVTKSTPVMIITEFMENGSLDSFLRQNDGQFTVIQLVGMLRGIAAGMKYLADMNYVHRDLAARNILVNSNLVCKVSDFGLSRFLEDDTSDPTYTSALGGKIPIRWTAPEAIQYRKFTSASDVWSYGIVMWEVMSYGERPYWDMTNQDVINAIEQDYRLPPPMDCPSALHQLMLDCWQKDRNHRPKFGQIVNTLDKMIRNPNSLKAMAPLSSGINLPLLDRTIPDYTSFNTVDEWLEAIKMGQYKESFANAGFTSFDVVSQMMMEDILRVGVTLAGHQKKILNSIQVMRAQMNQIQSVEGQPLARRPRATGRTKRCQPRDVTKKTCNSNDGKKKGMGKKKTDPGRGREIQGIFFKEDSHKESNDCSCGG
# [2] = target: T2, Ephrin type-B receptor 3 (Homo sapiens) (UniProt P54753); conditions: at 0.1 µM
# T2 sequence (whole entry): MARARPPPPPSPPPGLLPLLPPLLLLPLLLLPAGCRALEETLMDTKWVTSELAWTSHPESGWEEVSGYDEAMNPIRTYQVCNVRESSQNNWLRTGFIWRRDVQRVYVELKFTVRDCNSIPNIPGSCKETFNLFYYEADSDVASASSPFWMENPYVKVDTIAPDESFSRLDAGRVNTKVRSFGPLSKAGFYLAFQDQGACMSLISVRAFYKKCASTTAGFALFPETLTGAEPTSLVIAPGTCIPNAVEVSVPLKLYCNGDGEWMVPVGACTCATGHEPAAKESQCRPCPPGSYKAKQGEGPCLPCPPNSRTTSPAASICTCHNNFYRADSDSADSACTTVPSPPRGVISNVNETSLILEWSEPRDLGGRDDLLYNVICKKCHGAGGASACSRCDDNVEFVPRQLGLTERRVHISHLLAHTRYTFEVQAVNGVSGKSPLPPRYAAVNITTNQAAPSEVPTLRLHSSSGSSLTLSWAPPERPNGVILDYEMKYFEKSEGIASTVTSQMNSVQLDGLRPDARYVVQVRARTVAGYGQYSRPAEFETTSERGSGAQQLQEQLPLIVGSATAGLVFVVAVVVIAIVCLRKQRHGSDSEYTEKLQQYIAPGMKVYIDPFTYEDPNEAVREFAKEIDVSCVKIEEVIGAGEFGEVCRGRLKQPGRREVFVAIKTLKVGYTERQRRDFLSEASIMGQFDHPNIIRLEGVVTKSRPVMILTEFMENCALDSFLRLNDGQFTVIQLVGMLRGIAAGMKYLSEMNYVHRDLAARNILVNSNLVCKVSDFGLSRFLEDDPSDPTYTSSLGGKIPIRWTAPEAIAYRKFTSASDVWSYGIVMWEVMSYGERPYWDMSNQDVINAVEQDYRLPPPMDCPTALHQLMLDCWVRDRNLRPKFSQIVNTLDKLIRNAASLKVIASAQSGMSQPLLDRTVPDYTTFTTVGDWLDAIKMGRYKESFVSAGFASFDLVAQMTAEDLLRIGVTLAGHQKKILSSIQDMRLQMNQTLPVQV
# [3] = target: T2, Ephrin type-B receptor 3 (Homo sapiens); conditions: at 1 µM
# [4] = target: T3, Ephrin type-B receptor 4 (Homo sapiens) (UniProt P54760); conditions: at 0.1 µM
# T3 sequence (whole entry): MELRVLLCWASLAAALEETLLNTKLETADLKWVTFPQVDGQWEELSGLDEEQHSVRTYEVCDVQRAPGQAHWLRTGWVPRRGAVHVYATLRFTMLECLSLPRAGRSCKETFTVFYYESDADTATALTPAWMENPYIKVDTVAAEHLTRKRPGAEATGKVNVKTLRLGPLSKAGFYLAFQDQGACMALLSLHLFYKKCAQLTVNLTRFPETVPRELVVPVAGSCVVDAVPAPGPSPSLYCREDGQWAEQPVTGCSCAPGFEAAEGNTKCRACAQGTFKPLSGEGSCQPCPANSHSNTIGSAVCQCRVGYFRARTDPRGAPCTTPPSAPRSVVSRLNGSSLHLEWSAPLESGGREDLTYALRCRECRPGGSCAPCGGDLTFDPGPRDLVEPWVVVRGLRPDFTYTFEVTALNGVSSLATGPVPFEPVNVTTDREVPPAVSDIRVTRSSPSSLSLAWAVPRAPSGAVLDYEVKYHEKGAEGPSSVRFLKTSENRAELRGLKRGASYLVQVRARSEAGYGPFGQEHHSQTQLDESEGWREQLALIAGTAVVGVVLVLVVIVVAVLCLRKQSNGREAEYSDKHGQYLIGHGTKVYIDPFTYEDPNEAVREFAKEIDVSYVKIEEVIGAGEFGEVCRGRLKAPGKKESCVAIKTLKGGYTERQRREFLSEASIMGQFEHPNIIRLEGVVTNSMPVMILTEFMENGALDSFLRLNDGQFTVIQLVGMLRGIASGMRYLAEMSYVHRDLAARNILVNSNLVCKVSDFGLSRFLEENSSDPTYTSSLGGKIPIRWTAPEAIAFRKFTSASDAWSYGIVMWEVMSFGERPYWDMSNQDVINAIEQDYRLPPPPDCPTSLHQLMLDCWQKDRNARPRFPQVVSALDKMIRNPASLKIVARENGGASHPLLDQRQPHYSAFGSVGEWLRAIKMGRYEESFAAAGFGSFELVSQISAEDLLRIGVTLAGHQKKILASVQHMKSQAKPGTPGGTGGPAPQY
# [5] = target: T3, Ephrin type-B receptor 4 (Homo sapiens); conditions: at 1 µM
# [6] = target: Receptor tyrosine-protein kinase erbB-2 (Homo sapiens) (UniProt P04626); conditions: at 0.1 µM
# [7] = target: Receptor tyrosine-protein kinase erbB-2 (Homo sapiens) (UniProt P04626); conditions: at 1 µM
# [8] = target: Receptor tyrosine-protein kinase erbB-4 (Homo sapiens) (UniProt Q15303); conditions: at 0.1 µM
# [9] = target: Tyrosine-protein kinase Fer (Homo sapiens) (UniProt P16591); conditions: at 0.1 µM;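 further: reported figures are averaged percent inhibition of FER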
# [10] = target: Receptor tyrosine-protein kinase erbB-4 (Homo sapiens) (UniProt Q15303); conditions: at 1 µM
# Sequence of Receptor tyrosine-protein kinase erbB-4 (Homo sapiens) (Q15303 whole entry): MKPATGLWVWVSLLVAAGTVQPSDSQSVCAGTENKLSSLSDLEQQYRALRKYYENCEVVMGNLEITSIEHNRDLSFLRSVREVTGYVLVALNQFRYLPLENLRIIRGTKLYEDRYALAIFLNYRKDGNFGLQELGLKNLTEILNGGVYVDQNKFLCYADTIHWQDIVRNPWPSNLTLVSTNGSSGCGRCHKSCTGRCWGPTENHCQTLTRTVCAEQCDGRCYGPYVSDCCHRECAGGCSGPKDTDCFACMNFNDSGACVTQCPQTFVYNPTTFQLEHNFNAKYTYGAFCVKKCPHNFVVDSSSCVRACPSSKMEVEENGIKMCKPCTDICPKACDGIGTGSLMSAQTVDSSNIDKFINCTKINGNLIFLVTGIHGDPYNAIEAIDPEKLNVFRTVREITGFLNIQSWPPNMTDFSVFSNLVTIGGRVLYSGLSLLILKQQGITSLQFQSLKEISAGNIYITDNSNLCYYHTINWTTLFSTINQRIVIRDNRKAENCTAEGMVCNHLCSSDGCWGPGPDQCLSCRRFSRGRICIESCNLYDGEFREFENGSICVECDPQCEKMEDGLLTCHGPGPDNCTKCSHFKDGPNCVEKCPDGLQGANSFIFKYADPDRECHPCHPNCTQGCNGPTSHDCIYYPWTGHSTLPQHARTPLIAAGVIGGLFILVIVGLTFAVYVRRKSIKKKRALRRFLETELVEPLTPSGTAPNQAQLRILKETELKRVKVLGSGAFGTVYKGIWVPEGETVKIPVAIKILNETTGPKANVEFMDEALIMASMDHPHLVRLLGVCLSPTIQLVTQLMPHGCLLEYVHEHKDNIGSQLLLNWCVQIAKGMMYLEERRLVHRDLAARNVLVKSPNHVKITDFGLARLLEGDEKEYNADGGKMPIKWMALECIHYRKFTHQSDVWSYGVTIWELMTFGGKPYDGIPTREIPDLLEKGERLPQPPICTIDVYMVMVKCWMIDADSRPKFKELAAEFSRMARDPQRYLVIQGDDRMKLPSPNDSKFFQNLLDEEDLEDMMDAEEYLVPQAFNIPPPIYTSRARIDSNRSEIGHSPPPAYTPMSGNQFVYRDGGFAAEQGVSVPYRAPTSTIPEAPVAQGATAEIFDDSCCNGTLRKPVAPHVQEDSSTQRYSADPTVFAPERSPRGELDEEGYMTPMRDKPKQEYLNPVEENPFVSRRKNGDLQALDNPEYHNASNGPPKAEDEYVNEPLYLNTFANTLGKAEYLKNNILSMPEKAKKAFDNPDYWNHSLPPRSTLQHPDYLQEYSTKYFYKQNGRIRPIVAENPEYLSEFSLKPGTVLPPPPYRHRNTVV
# Sequence of Receptor tyrosine-protein kinase erbB-2 (Homo sapiens) (P04626 whole entry): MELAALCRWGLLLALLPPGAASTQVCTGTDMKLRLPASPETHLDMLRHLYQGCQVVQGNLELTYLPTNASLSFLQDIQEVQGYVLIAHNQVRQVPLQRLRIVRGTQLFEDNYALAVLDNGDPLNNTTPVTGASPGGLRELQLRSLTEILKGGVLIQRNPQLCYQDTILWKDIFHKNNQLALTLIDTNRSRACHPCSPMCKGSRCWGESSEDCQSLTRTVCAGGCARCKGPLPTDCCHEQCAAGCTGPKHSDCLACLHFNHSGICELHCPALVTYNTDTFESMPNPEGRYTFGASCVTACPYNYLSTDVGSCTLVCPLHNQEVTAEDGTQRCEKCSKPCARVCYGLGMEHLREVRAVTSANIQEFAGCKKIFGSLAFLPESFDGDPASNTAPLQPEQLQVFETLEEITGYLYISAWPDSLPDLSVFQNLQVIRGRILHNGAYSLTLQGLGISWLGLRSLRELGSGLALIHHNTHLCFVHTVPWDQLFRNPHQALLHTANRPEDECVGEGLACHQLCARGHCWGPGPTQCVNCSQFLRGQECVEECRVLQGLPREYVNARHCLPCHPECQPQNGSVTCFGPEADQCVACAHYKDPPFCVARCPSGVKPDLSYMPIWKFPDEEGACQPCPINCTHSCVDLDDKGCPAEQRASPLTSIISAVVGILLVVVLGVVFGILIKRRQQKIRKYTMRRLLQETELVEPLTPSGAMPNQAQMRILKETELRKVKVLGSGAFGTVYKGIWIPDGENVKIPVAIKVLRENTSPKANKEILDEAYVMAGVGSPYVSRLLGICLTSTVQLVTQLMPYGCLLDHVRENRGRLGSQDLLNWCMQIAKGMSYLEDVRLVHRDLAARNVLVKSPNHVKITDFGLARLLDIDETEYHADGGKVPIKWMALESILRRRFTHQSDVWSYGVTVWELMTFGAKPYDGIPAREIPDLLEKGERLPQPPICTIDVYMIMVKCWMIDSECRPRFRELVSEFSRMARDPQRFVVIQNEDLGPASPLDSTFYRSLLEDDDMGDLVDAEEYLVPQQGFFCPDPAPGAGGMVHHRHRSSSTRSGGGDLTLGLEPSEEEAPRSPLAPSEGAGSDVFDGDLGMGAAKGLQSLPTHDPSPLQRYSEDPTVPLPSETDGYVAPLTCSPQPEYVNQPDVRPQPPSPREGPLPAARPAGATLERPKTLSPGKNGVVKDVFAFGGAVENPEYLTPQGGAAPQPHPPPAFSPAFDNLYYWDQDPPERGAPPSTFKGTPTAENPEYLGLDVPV
# Sequence of Tyrosine-protein kinase Fer (Homo sapiens) (P16591 whole entry, looked up): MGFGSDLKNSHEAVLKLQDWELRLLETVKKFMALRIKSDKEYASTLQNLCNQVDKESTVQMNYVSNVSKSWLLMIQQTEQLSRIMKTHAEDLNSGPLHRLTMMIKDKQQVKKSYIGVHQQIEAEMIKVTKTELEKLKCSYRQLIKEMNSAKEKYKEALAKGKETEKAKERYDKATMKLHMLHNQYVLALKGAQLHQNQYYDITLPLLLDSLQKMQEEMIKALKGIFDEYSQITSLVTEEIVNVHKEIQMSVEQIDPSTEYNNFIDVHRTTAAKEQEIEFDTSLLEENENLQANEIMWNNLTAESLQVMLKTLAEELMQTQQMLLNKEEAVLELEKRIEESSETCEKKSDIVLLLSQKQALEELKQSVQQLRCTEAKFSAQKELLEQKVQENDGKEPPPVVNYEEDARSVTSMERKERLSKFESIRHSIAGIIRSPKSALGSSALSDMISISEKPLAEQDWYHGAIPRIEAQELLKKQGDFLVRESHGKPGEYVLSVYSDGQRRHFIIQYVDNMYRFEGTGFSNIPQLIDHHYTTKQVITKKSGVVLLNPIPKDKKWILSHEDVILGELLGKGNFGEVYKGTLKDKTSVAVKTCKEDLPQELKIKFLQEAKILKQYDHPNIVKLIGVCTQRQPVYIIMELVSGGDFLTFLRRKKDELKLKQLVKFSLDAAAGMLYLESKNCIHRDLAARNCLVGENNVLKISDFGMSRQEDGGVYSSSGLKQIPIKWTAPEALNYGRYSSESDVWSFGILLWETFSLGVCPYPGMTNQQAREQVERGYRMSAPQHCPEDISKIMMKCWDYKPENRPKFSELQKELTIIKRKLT
Structure (SMILES),inhibition [1] [%],inhibition [2] [%],inhibition [3] [%],inhibition [4] [%],inhibition [5] [%],inhibition [6] [%],inhibition [7] [%],inhibition [8] [%],inhibition [9] [%],inhibition [10] [%]
COc1cc2ncn(-c3cc(OCc4ccccc4C(F)(F)F)c(C(=O)N(C)C)s3)c2cc1OC,3.29,2.32,0.33,-1.02,1.55,0.2,-1.05,2.15,-0.2,–
Fc1ccc(-c2nn3ncccc3c2-c2ccnc(Nc3ccc4c(c3)OCCO4)n2)cc1,73.6,–,16.2,20.1,64.8,11,41.4,84.3,1.71,94.6
N#Cc1c(NC(=O)CN2CCOCC2)sc2c1CCCC2,12.9,4.21,4.07,2.41,0.41,2.23,4.83,7,8.53,5.12
CN1CCC(n2cnc(-c3ccc(F)cc3)c2-c2ccnc(N)n2)CC1,11.7,4.01,1.1,1.15,2.9,1.81,3.61,8.28,1.42,18.6
Cc1ccc2c(-c3ccnc(Nc4ccccc4)n3)c(-c3ccc(F)cc3)nn2n1,70.6,6.49,11.4,12.9,56.9,3.68,32.3,67.3,0.47,88.7
COc1ccc(-c2oc3ncnc(N)c3c2-c2ccc(NC(=O)Nc3cc(C(F)(F)F)ccc3F)cc2)cc1,89.9,92.7,99.7,83.7,96.6,4.07,8.56,12.8,8.1,14.6
COC(=O)c1sc(-n2cnc3cc(OC)c(OC)cc32)cc1OCc1ccccc1C(F)(F)F,10.3,7.34,6.47,2.86,3.16,3.29,-2.49,8.62,1.07,11
Nc1nc(-c2cccc(Cl)c2)c(-c2ccc3ncccc3n2)s1,15.5,5.95,5.53,2.58,3.57,2.61,5.7,–,4.91,28.1
CC(C)(CO)CNC(=O)c1ccc2c(c1)/C(=N/Nc1ccc(S(N)(=O)=O)cc1)C(=O)N2,7.99,-0.32,0.79,-2.31,-0.62,0.9,3.86,4.68,-7.05,7.73
NS(=O)(=O)c1ccc(N/N=C2\C(=O)Nc3ccc4ncccc4c32)cc1,29.1,2.75,-3.76,2.29,13.2,1.33,-2.88,11.4,3.38,10.4
Clc1ccc(-c2nn3ncccc3c2-c2ccnc(Nc3ccccc3)n2)cc1,55.4,4.87,5.92,6.02,37.2,-4.83,6.14,27.9,1.86,69.5
NS(=O)(=O)c1ccc(Nc2ncc(-c3ccccc3)o2)cc1,7.75,4.17,3.33,2.27,1.72,2.57,2.77,8.79,2.73,10.5
COc1cc(/C=N/Nc2ncnc3[nH]ncc23)ccc1O,38.7,3.99,5.19,5.34,20.9,2.03,4.08,13.4,3.03,21.1
c1cc(-c2cnn3nc(N4CCOCC4)ccc23)nc(NC2CC2)n1,9.21,2.88,3.96,0.45,1.96,1.45,1.94,13.6,0.53,15.3
CCn1c(-c2nonc2N)nc2cnc(Oc3cccc(NC(=O)c4ccc(N(C)C)cc4)c3)cc21,7.72,4.18,3.26,0.67,0.71,1.13,-0.18,8.23,1.16,9.63
COc1ccc(CNC(=O)c2ccc(-c3cc(-c4nnc(C)o4)ccc3C)cc2)cc1,10.6,-0.7,0.39,1.69,-0.88,3.57,10.7,2.27,2.8,7.19
O=C(O[C@H]1CN[C@H](C#Cc2cc3ncnc(Nc4ccc(Cc5ccccc5)cc4)c3s2)C1)N1CCOCC1,6.03,4.37,3.49,-0.73,1.41,–,–,112,-1.21,107
